# Compound activity deposited in PubChem by National Center for Advancing Translational Sciences (NCATS).
# This is a sample that favours compounds with a hit; in the whole collection about 7.5% have one here.
# VACV Venus inh – inhibitors of vaccinia virus (Venus reporter) | Vaccinia virus Venus reporter expression, fluorescence | Potency, µM (doses to about 36.5 µM), hits mostly inhibitors | actives 0.46% (n = 330,000) | AID 720580; calls by dose curve; tested in A549 cells; also: nearly all actives have a fitted effect of over 30% in size
# HCMV antiviral – blocks human cytomegalovirus replication. HFF cells, HCMV-luciferase reporter, 72 h; active compounds read low. activity change, negative = inhibition, % at 57.5 µM. AID 1259415. actives 4.5% (n = 410,000); in the data active = activity change below about -60%; inconclusive = no clear call, values can overlap the other calls; inactive = above about -39%
#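 Cell-based, HFFs, 1000 cells/well, 16 h 37C; cpds in DMSO + HCMV-luc, MOI 1 PFU/cell; 72 h 37C; OneGlo luminescence after 5 min RT; norm. to buffer vs Salinomycin 10uM.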
# VACV mCherry inh – vaccinia inhibition (mCherry reporter); Vaccinia virus mCherry reporter infection, fluorescence; AID 720579; actives 0.63% (n = 310,000); Potency, µM (top dose mostly 36.5 µM), usual class: inhibitors; calls by dose curve; tested in A549 cells; also: nearly all actives have a fitted effect of over 35% in size
# HCV inhibitor – HCV inhibition. Huh7.5.1 HCVcc-Cre infection, luciferase reporter, 44 h. Potency, µM (series often up to 41.8 µM), hits mostly inhibitors. actives 3.4% (n = 340,000)
#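 Cells (1,000/well) were plated 4 h before compound, then infected with HCVcc-Cre virus (~0.5 moi). After 44 h further culture, infection was read as luciferase luminescence following a 15 min substrate incubation at room temperature.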
# FBPA Giardia inh – blocks Giardia fructose-bisphosphate aldolase activity; purified Giardia FBPA; Potency, µM (doses to about 59.6 µM), most hits filed as inhibitors; actives 0.71% (n = 290,000); AID 2451; also: nearly all actives have a fitted effect of over 55% in size
# Target sequence (A8B2U2 whole entry, looked up): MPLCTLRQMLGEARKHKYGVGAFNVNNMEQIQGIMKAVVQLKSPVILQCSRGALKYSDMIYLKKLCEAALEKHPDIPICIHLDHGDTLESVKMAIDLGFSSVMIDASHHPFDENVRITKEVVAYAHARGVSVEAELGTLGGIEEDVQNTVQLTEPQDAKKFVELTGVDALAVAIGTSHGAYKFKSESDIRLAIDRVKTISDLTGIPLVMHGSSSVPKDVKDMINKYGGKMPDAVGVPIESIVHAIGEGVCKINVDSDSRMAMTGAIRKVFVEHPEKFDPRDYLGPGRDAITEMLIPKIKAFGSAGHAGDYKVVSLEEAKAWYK
#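 40 nM FBPA preincubated 10 min at RT with compound (up to 57.5 uM final), then substrate plus GAPDH/TPI/NAD/arsenate coupling and diaphorase/resazurin added. Fluorescence read after 20 min at RT, 525/598 nm.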
# FMDV inh – blocks foot and mouth disease virus | FMDV antiviral cell-based qHTS | Potency, µM (series often up to 57.9 µM), actives largely listed as inhibitors | actives 1.2% (n = 410,000); calls by dose curve; tested in HEK293T cells; also: read-out not given here; nearly all actives have a fitted effect of over 45% in size
# A number is an active result; – = inactive; ? = inconclusive; · = no result given; ! = not confirmed by another sample. Unless noted, calls follow the shape of the dose curve; as a rule, active = well fitted curve in the direction sought with a large enough effect; inconclusive = small, poorly fitted or top-dose-only effect, or another doubt; inactive = no such curve, though single readings can be large; an effect the other way counts as inactive or inconclusive.
SMILES,VACV Venus inh,HCMV antiviral,VACV mCherry inh,HCV inhibitor,FBPA Giardia inh,FMDV inh
NC(=S)NN=C1c2cc(OCCN3CCOCC3)ccc2-c2ccc(OCCN3CCOCC3)cc21,?,·,?,4µM,–,18µM
O=C(CSc1nnc(-c2cccc(Br)c2)o1)NCC1CCCO1 (stereo not given),14.1µM,–,?,·,·,–
O=c1[nH]c(=O)n(-c2ccccc2)c2c1C(C(F)(F)F)(C(F)(F)F)N=C(CCC1CCCCC1)N2,–,–,–,?,–,25.1µM
Cc1ccc(N(C)S(=O)(=O)c2cccc(C(=O)NCCCN3CCCC3=O)c2)cc1,·,–,·,–,·,–
CC(C)OC(=O)CSc1nnc(CNc2cccc(Cl)c2)n1C,–,–,–,–,–,–
CCC(=NC(C)c1ccccc1)c1c(O)n(C)c(=O)n(C)c1=O (stereo not given),·,?,·,5.62µM,–,12.6µM
COC(=O)C(/C=C/c1ccccc1)(c1cn(C)c2ccccc12)C(Nc1ccccc1)c1ccccc1 (stereo not given),·,–,·,·,·,·
CC1CN(S(=O)(=O)c2csc(C(=O)Nc3ccccc3)c2)CC(C)O1 (stereo not given),–,-60.4,–,·,·,–
NC(Cc1ccc(F)cc1)c1csc(Nc2ccccn2)n1 (stereo not given),?,–,?,·,·,–
COC(=O)C1(O)CC(c2ccccc2)C(C(=O)c2ccc(Cl)cc2)N1c1ccccc1 (stereo not given),·,-77.2,·,·,·,·
CN(C)Cc1ccccc1-c1nc(NCc2ccccc2)c2ccccc2n1,–,·,–,·,–,?
COc1ccc(O)c(N)c1,·,·,·,·,3.5µM,·
CC(=O)Nc1ccc(NC(=O)C(C)OC(=O)C2(c3ccc(F)cc3)CCCC2)cc1 (stereo not given),·,–,·,?,–,25.1µM
CC(=O)c1ccc(NC(=O)c2ccc([N+](=O)[O-])o2)cc1,·,-104.7,·,?,–,–
Cc1c(Cl)cccc1NC(=O)N1CCCN(c2nc(-c3ccccc3)ns2)CC1,–,-70,–,?,–,?
CCOc1ccccc1NC(=O)CN1C(=O)COc2ccc(C)cc21,–,–,–,–,–,–
CC(C)(C)c1nc(SCC(=O)NCc2ccco2)c2ccccc2n1,–,-88.4,–,?,–,–
O=C(CN1CCN(Cc2ccc(Cl)cc2)C1=O)NCCCN1CCN(c2ccc(F)cc2)CC1,·,-75,·,10µM,–,?
COc1cccc(C(C(=O)NC2CCCCC2)N(CCN2CCOCC2)C(=O)C2COc3ccccc3O2)c1 (stereo not given),–,–,–,–,–,–
COc1cc(C2CC(=O)c3c([nH]c(C(=O)OC4CCCCC4)c3C)C2)cc(OC)c1OC (stereo not given),?,–,–,·,·,11µM
COC(=O)c1cccc(S(=O)(=O)N(Cc2ccco2)Cc2cc3cc(OC)ccc3[nH]c2=O)c1,·,–,·,?,–,22µM
O=[N+]([O-])/C=C/c1cc2ccccc2[nH]1,–,–,–,–,–,?
C#CCOCCOCCOCCNc1nc(N2CCN(C(=O)CCCCCCCCCCNC(=O)Cn3cc(CCCCCN)nn3)CC2)nc(N2CCN(C(=O)CCCCCCCCCCNC(=O)[C@@H]([C@H](C)O)n3cc(C)nn3)CC2)n1,10µM,·,?,–,·,–
Cc1ccc(-c2nnc(SCC(=O)N3CCOCC3)nc2-c2ccc(C)cc2)cc1,–,–,·,–,–,–
O=C(c1ccc(N2CCC(NCCCn3ncc4ccccc43)CC2)cc1)N1CCc2ccccc2C1,–,·,–,·,·,–
SMILES,VACV Venus inh,HCMV antiviral,VACV mCherry inh,HCV inhibitor,FBPA Giardia inh,FMDV inh
CCOC(=O)C1CCN(C(=O)C2CCN(S(=O)(=O)c3cc(Cl)ccc3OCC)CC2)CC1,–,–,–,–,–,–
Cc1ccc(CSCc2ccc(C(=O)O)o2)cc1,·,–,·,–,–,–
CC(C)Cn1c2c(c(O)c(C(=O)Nc3ncccc3O)c1=O)CCCC2,–,–,·,?,7.9µM,–
COc1cc(C2CC(=O)c3c([nH]c(C(=O)OCC4CCCCC4)c3C)C2)cc(OC)c1OC (stereo not given),?,?,–,·,·,?
Cc1nonc1CC(=O)NC1CCCc2c1cnn2-c1ccc(F)cc1F (stereo not given),·,–,·,–,·,–
Cn1c(/C(C#N)=C/C2CC=CCC2)nc2ccccc21 (stereo not given),–,–,–,–,–,·
O=C1Nc2ccc(Br)cc2/C1=C/C(=O)c1ccc2c(c1)OCO2,·,-100,·,?,–,28µM
